Results as given in PubChem BioAssay (EPA / NIEHS).
Several values for one entry are separate records, joined by “and”; a condition that tells them apart may be missing. Equal entries are not always repeated. Records with an inconclusive call do not appear. Where a structure was tested more than once in an assay, its records may differ in their call. Activity calls are given as the source filed them. The calls were made as follows, unless noted: active = hit-call score of the fitted dose curve at least 0.9, where 1 is the maximum; inconclusive = response in the unintended direction; inactive = score below 0.9.

Key:
[1] = system: zebrafish Estrogen Receptor (ER2b), gene 317733; assay: ATG_zfER2b_XSP2: Attagene TRANS-FACTORIAL Multi-Species (XSP2) HepG2 Assay for zebrafish Estrogen Receptor (ER2b) (AID 2283823);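 also: fitted upward as reporter gain over DMSO so potency reflects activation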
Summary of the method: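 Reporter transcripts quantified by RT-PCR, fluorescent labelling and capillary electrophoresis after 24 h dosing of transfected HepG2 expressing zebrafish ER2b-GAL4 fusion. Medium contained 3 nM 6-alpha-fluorotestosterone plus 1.5 nM norgestrel; DMSO baseline.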

[2] = system: zebrafish Androgen Receptor (AR), gene 100005148; assay: ATG_zfAR_XSP2: Attagene TRANS-FACTORIAL Multi-Species (XSP2) HepG2 Assay for zebrafish Androgen Receptor (AR) (AID 2283825);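 also: hits raise reporter mRNA above DMSO so AC50 reflects agonist-type gain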
Summary of the method: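 After 24 h compound exposure in medium with 3 nM 6-alpha-fluorotestosterone plus 1.5 nM norgestrel, HepG2 cells carrying zebrafish AR–GAL4 reporter constructs were assessed for reporter mRNA gain by RT-PCR and capillary electrophoresis.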

[3] = biological target: Estrogen receptor (Homo sapiens) (UniProt P03372); assay: ATG_hERa_XSP2: Attagene TRANS-FACTORIAL Multi-Species (XSP2) HepG2 Assay for human Estrogen Receptor (ERa) (AID 2283827)
Summary of the method: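 Trans-activation of exogenous human ERa-Gal4 chimera read in HepG2 as reporter transcript after 24 h exposure; medium included 3 nM 6-alpha-fluorotestosterone and 1.5 nM norgestrel. Quantified by RT-PCR with capillary electrophoresis, positive-direction fitting against DMSO.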

[4] = system: frog Estrogen Receptor (ER2), gene 100174814; assay: ATG_frER2_XSP2: Attagene TRANS-FACTORIAL Multi-Species (XSP2) HepG2 Assay for frog Estrogen Receptor (ER2) (AID 2283828)
Summary of the method: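 Cells were transfected with reporter constructs under GAL4-UAS control, dosed with chemicals for 24 h, then lysed for RNA; the frog ER2-driven reporter mRNA was quantified by capillary electrophoresis of labeled PCR fragments, with activity fitted upward from DMSO.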

[5] = biological target: Peroxisome proliferator-activated receptor gamma (Homo sapiens) (UniProt P37231); assay: ATG_hPPARg_XSP2: Attagene TRANS-FACTORIAL Multi-Species (XSP2) HepG2 Assay for human Peroxisome Proliferator-activated Receptor gamma (PPARg) (AID 2283829);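 also: actives raise reporter mRNA above DMSO so AC50 reflects PPARg activation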
Summary of the method: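 HepG2 cells transiently transfected with GAL4-UAS reporter units driven by chimeric NR-Gal4 proteins; androgen receptor stimulated with 3 nM 6-alpha-fluorotestosterone and 1.5 nM norgestrel. After 24 h, reporter mRNA quantified by RT-PCR and capillary electrophoresis versus DMSO.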

[6] = biological target: zebrafish Thyroid Hormone Receptor alpha (TRa), thraa (gene 30670) (UniProt Q98867); assay: ATG_zfTRa_XSP2: Attagene TRANS-FACTORIAL Multi-Species (XSP1) HepG2 Assay for zebrafish Thyroid Hormone Receptor alpha (TRa) (AID 2283832);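 also: actives raise zebrafish TRa-Gal4 reporter transcript above DMSO baseline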
Summary of the method: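 Readout is reporter mRNA induction, quantified by RT-PCR and capillary electrophoresis with fluorescent labelling, after 24 h compound exposure of transiently transfected HepG2 cells carrying NR-Gal4 chimera reporters. Activity fitted upward relative to DMSO.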

[7] = system: zebrafish Peroxisome Proliferator-activated Receptor gamma (PPARg), gene 557037; assay: ATG_zfPPARg_XSP2: Attagene TRANS-FACTORIAL Multi-Species (XSP2) HepG2 Assay for zebrafish Peroxisome Proliferator-activated Receptor gamma (PPARg) (AID 2283833);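 also: reporter mRNA from a zebrafish PPARg GAL4 chimera measured by RT-PCR and capillary electrophoresis; actives increase reporter signal over DMSO so AC50 reflects activation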
Summary of the method: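 HepG2 cells transiently transfected with multiplexed GAL4-UAS reporter units expressing chimeric NR-Gal4 receptors, dosed 24 h. Reporter mRNA quantified by RT-PCR, fluorescent labelling, HpaI digestion and capillary electrophoresis; gain of signal fitted against DMSO.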

[8] = system: turtle Thyroid Hormone Receptor, alpha (TRa), gene 101949057; assay: ATG_trTRa_XSP2: Attagene TRANS-FACTORIAL Multi-Species (XSP1) HepG2 Assay for turtle Thyroid Hormone Receptor, alpha (TRa) (AID 2283834);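 also: hits raise reporter mRNA over the DMSO baseline so AC50 marks activators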
Summary of the method: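 HepG2 cells transiently transfected with GAL4-UAS reporter units for chimeric turtle TRa-Gal4; mRNA measured 24 h after dosing by RT-PCR and capillary electrophoresis fluorescence, gain of signal fitted against DMSO.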

[9] = ATG_M_61_XSP2: Attagene TRANS-FACTORIAL Multi-Species (XSP2) HepG2 Assay for M61 Transcription Factor (Internal Marker) (AID 2283835; active = hit-call score of the fitted dose curve at least 0.9, where 1 is the maximum; inactive = score below 0.9;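 also: active means a rise in signal above the DMSO baseline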)
Summary of the method: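 Transient MRTU transfection of human HepG2; 24 h chemical dosing with 3 nM 6-alpha-fluorotestosterone + 1.5 nM norgestrel added for AR stimulation. RNA isolated, RT, PCR, FAM-labelled, HpaI cut, CE read. Positive direction vs DMSO.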

[10] = biological target: zebrafish Thyroid Hormone Receptor beta (TRb), thrb (gene 30607) (UniProt Q9PVE4); assay: ATG_zfTRb_XSP2: Attagene TRANS-FACTORIAL Multi-Species (XSP1) HepG2 Assay for zebrafish Thyroid Hormone Receptor beta (TRb) (AID 2283836);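 as to AC50: potency for induction of reporter signal above DMSO so agonist direction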
Summary of the method: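 Reporter transcripts were measured by RT-PCR with fluorescent primer extension and capillary electrophoresis, 24 h after chemical dosing of transiently transfected HepG2 cells. Activity was scored as upward signal versus DMSO baseline.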

[11] = ATG_XTT_Cytotoxicity_XSP2: Cytotoxicity Assessment in the Attagene TRANS-FACTORIAL Multi-Species (XSP2) HepG2 Assay (AID 2283837)
Summary of the method: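 XTT-based cell number read-out in human HepG2 liver cells carrying transfected reporter units, measured 24 h after chemical dosing. Activity is signal loss versus DMSO baseline.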

[12] = biological target: frog Thyroid hormone Receptor alpha (TRa), thra-a (gene 397942) (UniProt P15204); assay: ATG_frTRa_XSP2: Attagene TRANS-FACTORIAL Multi-Species (XSP2) HepG2 Assay for frog Thyroid hormone Receptor alpha (TRa) (AID 2283839);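 as to AC50: AC50 reflects induction of frog TRa-driven reporter mRNA above DMSO baseline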
Summary of the method: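 HepG2 transiently transfected with multiplexed GAL4-UAS reporters driven by frog TRa-Gal4 chimeras; 24 h chemical exposure. Reporter mRNA quantified by RT-PCR, FAM labelling, HpaI digestion and capillary electrophoresis; gain of signal versus DMSO.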

[13] = system: Sodium/Iodide Symporter (NIS), SLC5A5 (gene 6528); assay: CPHEA_Stoker_NIS_Inhibition_RAIU: CPHEA's Radioactive Iodide Uptake (RAIU) Assay for Sodium/Iodide Symporter (NIS) Inhibition, Stoker and Laws Labs (AID 2283841)
Summary of the method: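 hNIS-HEK293T-EPA cells incubated 2 h at room temperature with compound (0.001–100 uM, 0.5% DMSO) and 329 pM final 125I in HBSS/10 mM HEPES, pH 7.4. Intracellular 125I counted; normalised to DMSO maximal uptake, triplicate, three biological replicates.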

[14] = CPHEA_Stoker_NIS_Cytotoxicity: Cytotoxicity Assessment for CPHEA's Radioactive Iodide Uptake (RAIU) Assay for Sodium/Iodide Symporter (NIS) Inhibition, Stoker and Laws Labs (AID 2283897);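 as to AC50: active means loss of ATP signal versus DMSO meaning cytotoxicity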
Summary of the method: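 hNIS-HEK293T-EPA cells, human NIS expressed in HEK293T, treated 2 h with chemicals (0.001–100 uM, 0.5% final DMSO). ATP content read by CellTiter-Glo luminescence; loss of signal analysed relative to DMSO.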

[15] = ATG_M_19_XSP2: Attagene TRANS-FACTORIAL Multi-Species (XSP2) HepG2 Assay for M32 Transcription Factor (Internal Marker) (AID 2283822)
Summary of the method: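 Internal background marker in a multi-species nuclear receptor TRANS panel: transfected HepG2 cells exposed 24 h, with 3 nM 6-alpha-fluorotestosterone and 1.5 nM norgestrel present. Readout is RT-PCR of reporter transcripts resolved by capillary electrophoresis, gain-of-signal versus DMSO.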

[16] = biological target: human Thyroid hormone Receptor alpha (TRa), THRA (gene 7067) (UniProt P10827); assay: ATG_hTRa_XSP2: Attagene TRANS-FACTORIAL Multi-Species (XSP2) HepG2 Assay for human Thyroid hormone Receptor alpha (TRa) (AID 2283838)
Summary of the method: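 Gain-of-signal in reporter mRNA, relative to DMSO, after 24 h dosing of transfected HepG2; quantitation by RT-PCR fragment analysis on capillary electrophoresis.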

[17] = biological target: human Thyroid hormone Receptor beta (TRb), THRB (gene 7068) (UniProt P10828); assay: ATG_hTRb_XSP2: Attagene TRANS-FACTORIAL Multi-Species (XSP2) HepG2 Assay for human Thyroid hormone Receptor beta (TRb) (AID 2283840);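 also: actives raise reporter mRNA so potency reflects agonist-like gain of signal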
Summary of the method: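 HepG2 transiently transfected with a multi-species panel including a human TRb–Gal4 chimera driving Gal4-UAS reporters; medium contained 3 nM 6-alpha-fluorotestosterone and 1.5 nM norgestrel. 24 h dosing; RT-PCR/capillary electrophoresis readout; positive-direction fit vs DMSO.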

Measured: AC50

frog Thyroid hormone Receptor alpha (TRa), thra-a (gene 397942), sequence (P15204 whole entry, looked up, the tested form may be a part): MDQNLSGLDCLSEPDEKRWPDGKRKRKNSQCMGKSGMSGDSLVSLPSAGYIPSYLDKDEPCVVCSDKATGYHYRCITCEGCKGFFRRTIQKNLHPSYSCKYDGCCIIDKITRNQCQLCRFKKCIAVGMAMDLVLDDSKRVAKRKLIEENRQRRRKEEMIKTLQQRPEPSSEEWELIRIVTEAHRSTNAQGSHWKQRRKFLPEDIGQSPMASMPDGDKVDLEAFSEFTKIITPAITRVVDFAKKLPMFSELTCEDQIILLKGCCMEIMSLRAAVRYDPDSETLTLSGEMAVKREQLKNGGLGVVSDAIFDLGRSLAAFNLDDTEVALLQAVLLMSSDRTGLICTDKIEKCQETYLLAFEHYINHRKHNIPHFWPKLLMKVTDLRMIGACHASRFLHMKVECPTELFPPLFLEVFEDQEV
Peroxisome proliferator-activated receptor gamma (Homo sapiens), sequence (P37231 whole entry, looked up, the tested form may be a part): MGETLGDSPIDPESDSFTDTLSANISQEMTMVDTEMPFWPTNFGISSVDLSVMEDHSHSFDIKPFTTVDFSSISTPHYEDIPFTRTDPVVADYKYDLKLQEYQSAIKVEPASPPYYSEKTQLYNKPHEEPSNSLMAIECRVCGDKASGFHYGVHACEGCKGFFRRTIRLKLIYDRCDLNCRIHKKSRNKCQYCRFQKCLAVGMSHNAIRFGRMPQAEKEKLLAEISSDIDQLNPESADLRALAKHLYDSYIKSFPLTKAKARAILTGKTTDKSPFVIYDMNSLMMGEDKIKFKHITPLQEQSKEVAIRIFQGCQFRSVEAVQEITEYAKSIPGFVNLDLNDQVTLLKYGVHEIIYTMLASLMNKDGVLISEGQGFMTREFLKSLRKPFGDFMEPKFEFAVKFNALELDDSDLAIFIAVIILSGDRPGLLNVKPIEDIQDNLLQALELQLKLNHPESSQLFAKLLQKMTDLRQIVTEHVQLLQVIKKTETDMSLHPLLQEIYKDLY
Estrogen receptor (Homo sapiens), sequence (P03372 whole entry, looked up, the tested form may be a part): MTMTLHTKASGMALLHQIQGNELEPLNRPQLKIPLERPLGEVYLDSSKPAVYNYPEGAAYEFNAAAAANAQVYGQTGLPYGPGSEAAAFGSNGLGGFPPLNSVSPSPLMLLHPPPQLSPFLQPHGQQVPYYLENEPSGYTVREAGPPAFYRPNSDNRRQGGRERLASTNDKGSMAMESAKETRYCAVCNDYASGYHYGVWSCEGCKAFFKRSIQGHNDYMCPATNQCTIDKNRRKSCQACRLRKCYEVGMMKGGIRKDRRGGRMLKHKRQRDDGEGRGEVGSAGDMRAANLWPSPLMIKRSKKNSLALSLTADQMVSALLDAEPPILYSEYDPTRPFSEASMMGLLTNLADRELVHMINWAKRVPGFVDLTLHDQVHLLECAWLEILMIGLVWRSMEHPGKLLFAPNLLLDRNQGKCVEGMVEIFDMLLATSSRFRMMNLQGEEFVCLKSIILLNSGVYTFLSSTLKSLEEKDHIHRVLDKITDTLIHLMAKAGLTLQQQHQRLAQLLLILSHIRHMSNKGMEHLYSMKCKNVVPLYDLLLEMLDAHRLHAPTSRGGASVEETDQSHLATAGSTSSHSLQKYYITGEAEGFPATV
zebrafish Thyroid Hormone Receptor beta (TRb), thrb (gene 30607), sequence (Q9PVE4 whole entry, looked up): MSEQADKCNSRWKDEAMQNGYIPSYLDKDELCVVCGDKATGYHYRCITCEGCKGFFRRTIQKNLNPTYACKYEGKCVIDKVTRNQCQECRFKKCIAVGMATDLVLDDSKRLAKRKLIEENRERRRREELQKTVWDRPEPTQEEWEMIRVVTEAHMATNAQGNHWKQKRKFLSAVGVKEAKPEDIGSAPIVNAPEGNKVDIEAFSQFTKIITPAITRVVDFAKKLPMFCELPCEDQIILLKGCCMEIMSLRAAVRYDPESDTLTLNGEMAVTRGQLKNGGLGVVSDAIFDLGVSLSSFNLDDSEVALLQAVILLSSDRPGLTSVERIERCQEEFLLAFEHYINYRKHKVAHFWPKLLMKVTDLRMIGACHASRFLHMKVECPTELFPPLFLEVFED
zebrafish Thyroid Hormone Receptor alpha (TRa), thraa (gene 30670), sequence (Q98867 whole entry, looked up, the tested form may be a part): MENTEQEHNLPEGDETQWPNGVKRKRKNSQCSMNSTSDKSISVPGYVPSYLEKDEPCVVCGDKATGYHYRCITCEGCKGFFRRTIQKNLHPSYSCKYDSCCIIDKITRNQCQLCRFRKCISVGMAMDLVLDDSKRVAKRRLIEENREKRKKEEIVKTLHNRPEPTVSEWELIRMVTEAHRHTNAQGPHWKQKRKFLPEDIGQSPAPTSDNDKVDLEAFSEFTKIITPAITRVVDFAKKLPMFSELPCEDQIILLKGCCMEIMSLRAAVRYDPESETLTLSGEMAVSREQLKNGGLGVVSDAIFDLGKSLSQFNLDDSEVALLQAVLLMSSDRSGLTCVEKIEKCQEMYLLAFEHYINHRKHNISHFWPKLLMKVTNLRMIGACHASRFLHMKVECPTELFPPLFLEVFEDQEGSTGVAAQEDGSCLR
human Thyroid hormone Receptor alpha (TRa), THRA (gene 7067), sequence (P10827 whole entry, looked up, the tested form may be a part): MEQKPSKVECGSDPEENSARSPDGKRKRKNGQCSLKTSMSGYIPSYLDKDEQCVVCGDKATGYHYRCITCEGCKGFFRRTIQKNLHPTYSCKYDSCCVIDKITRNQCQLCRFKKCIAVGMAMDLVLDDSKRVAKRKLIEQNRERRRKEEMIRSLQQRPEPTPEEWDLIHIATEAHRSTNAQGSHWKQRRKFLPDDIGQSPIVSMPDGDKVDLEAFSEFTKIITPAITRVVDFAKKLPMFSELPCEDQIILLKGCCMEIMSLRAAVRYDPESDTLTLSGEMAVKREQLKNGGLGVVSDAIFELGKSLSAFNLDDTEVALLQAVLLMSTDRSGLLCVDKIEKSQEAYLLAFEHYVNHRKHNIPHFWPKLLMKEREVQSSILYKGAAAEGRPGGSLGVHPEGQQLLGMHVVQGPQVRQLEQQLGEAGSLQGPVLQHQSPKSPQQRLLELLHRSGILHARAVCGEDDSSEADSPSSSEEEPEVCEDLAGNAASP
human Thyroid hormone Receptor beta (TRb), THRB (gene 7068), sequence (P10828 whole entry, looked up, the tested form may be a part): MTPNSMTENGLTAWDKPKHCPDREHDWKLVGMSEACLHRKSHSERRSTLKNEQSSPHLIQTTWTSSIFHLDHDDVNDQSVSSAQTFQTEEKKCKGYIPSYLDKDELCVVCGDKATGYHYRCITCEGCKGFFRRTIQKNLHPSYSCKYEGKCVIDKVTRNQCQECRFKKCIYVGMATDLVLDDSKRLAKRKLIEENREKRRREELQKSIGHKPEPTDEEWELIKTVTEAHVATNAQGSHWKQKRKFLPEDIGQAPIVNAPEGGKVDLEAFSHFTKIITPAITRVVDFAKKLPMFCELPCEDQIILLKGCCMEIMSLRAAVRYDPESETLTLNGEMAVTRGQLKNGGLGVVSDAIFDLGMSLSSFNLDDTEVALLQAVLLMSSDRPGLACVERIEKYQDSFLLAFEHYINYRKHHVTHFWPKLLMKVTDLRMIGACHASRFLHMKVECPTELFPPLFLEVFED

N[C@@H](Cc1cc(I)c(Oc2ccc(O)c(I)c2)c(I)c1)C(=O)O
inactive: [1] | [2] | [4] | [5] | [7] | [9] | [11] | [13] | [14]
active: [1] 4.9 µM | [3] 351 nM and 1.72 µM | [4] 4.9 µM | [5] 6.33 µM | [6] 0.534 nM and 449 nM | [8] 0.636 nM and 73.3 nM | [10] 0.339 nM and 77 nM | [12] 0.185 nM and 197 nM

CCCCC(CC)CN1C(=O)C2C3C=CC(C3)C2C1=O (stereo not drawn)
inactive: [15] | [6] | [8] | [12] | [13]
active: [1] 51.4 µM | [3] 2.56 µM | [4] 146 µM | [5] 100 µM | [7] 100 µM | [14] 50 µM

COC(=O)CSc1cc(N=c2sc(=O)n3n2CCCC3)c(F)cc1Cl
inactive: [13] | [14]

CN(C)C(=O)Nc1ccc(Cl)c(Cl)c1
active: [1] 130 µM and 65.2 µM | [3] 47.1 µM and 48.1 µM | [4] 33.8 µM
inactive: [4] | [5] | [6] | [7] | [8] | [9] | [10] | [11] | [16] | [12] | [17]

CCCN(CCC)c1c([N+](=O)[O-])cc(C(F)(F)F)c(N)c1[N+](=O)[O-]
active: [13] 31.8 µM | [14] 47.8 µM

C#CCOC(=O)[C@@H](C)Oc1ccc(Oc2ncc(Cl)cc2F)cc1
inactive: [13] | [14]
